# Measurements reported in publication PMC11006913.
# Numbering of substitutions follows the chain as printed.
# How the values were obtained:
# Test in all cases: PBM; 200 nM protein, PBS
# Conditions in all cases: dsDNA, one strand shown
# [1] = target: NKX2-5 (Homo sapiens, UniProt P52952 125-210, R139K)
# [2] = target: NKX2-5 (Homo sapiens, UniProt P52952 125-210)
# [3] = target: T1, VENTX (Homo sapiens, UniProt O95231 78-163)
# T1 sequence: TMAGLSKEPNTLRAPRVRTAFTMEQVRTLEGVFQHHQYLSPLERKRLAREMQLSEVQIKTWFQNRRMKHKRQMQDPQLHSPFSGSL
# [4] = target: T2, PAX4 (Homo sapiens, UniProt O43316 9-242, R200K)
# T2 sequence: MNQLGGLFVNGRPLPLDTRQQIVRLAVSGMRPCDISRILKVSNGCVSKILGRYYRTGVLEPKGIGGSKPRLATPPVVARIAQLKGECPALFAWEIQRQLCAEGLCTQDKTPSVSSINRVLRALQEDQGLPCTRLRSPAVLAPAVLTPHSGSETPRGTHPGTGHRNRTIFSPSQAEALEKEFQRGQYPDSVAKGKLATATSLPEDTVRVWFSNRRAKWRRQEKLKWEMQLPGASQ
# [5] = target: T3, VENTX (Homo sapiens, UniProt O95231 78-163, Y115F)
# T3 sequence: T1 sequence with Y38F
# [6] = target: T4, PAX4 (Homo sapiens, UniProt O43316 9-242)
# T4 sequence: T2 sequence with K192R
# [7] = target: T5, PAX4 (Homo sapiens, UniProt O43316 9-242, R200Q)
# T5 sequence: T2 sequence with K192Q
# [8] = target: HOXA2 (Homo sapiens, UniProt O43364 129-215, R185K)
# Chain of HOXA2 (Homo sapiens, UniProt O43364 129-215, R185K) (O43364 129-215 R185K): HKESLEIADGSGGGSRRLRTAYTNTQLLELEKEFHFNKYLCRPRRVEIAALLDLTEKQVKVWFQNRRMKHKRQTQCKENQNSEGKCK
# [9] = target: T6, PAX4 (Homo sapiens, UniProt O43316 9-242, F177V)
# T6 sequence: T2 sequence with F169V, K192R
# [10] = target: T7, PAX4 (Homo sapiens, UniProt O43316 9-242, F177Y)
# T7 sequence: T2 sequence with F169Y, K192R
# [11] = target: T8, PAX4 (Homo sapiens, UniProt O43316 9-242, R227W)
# T8 sequence: T2 sequence with K192R, R219W
# [12] = target: HOXA2 (Homo sapiens, UniProt O43364 129-215, Y150S)
# Chain of HOXA2 (Homo sapiens, UniProt O43364 129-215, Y150S) (O43364 129-215 Y150S): as the sequence (O43364 129-215 R185K) above, with Y22S, K57R counted along it
# [13] = target: HOXA2 (Homo sapiens, UniProt O43364 129-215)
# Chain of HOXA2 (Homo sapiens, UniProt O43364 129-215) (O43364 129-215): as the sequence (O43364 129-215 R185K) above, with K57R counted along it
# [14] = target: HOXB9 (Homo sapiens, UniProt P17482 171-250, T197M)
# Chain of HOXB9 (Homo sapiens, UniProt P17482 171-250, T197M) (P17482 171-250 T197M): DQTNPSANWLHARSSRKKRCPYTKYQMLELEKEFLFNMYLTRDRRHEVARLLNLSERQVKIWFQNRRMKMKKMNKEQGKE
# [15] = target: HOXC9 (Homo sapiens, UniProt P31274 178-260, K195R)
# Chain of HOXC9 (Homo sapiens, UniProt P31274 178-260, K195R) (P31274 178-260 K195R): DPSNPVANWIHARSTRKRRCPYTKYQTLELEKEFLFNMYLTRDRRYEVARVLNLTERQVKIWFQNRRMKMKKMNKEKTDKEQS
# [16] = target: HOXB9 (Homo sapiens, UniProt P17482 171-250)
# Chain of HOXB9 (Homo sapiens, UniProt P17482 171-250) (P17482 171-250): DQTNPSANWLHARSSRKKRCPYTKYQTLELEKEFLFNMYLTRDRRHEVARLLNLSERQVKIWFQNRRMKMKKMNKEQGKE
# [17] = target: HOXC9 (Homo sapiens, UniProt P31274 178-260, R193K)
# Chain of HOXC9 (Homo sapiens, UniProt P31274 178-260, R193K) (P31274 178-260 R193K): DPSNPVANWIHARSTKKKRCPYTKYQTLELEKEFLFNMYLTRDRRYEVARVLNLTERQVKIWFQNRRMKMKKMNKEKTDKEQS
# [18] = target: HOXC10 (Homo sapiens, UniProt Q9NYD6 254-340, K271E)
# Chain of HOXC10 (Q9NYD6 254-340 K271E): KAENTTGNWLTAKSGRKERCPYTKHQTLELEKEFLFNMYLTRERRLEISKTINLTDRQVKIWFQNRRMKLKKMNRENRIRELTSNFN
# [19] = target: HOXB9 (Homo sapiens, UniProt P17482 171-250, R186Q)
# Chain of HOXB9 (Homo sapiens, UniProt P17482 171-250, R186Q) (P17482 171-250 R186Q): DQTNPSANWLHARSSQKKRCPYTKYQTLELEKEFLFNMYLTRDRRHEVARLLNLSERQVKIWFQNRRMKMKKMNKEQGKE
# [20] = target: HOXC9 (Homo sapiens, UniProt P31274 178-260, R222W)
# Chain of HOXC9 (Homo sapiens, UniProt P31274 178-260, R222W) (P31274 178-260 R222W): as the sequence (P31274 178-260 R193K) above, with K16R, R45W counted along it
# Chain of NKX2-5 (Homo sapiens, UniProt P52952 125-210, R139K) (P52952 125-210 R139K): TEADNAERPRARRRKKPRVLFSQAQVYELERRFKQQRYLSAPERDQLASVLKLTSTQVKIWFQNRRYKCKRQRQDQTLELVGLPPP
# Chain of NKX2-5 (Homo sapiens, UniProt P52952 125-210) (P52952 125-210): as the sequence (P52952 125-210 R139K) above, with K15R counted along it
sequence,measurement,setting,value
GATGAGTA,binding signal,[1],"11 upbm affinity estimate (log intensity, higher = more binding, comparable within an allelic series)"
same,binding signal,[2],"10.9 upbm affinity estimate (log intensity, higher = more binding, comparable within an allelic series)"
ACTAATTG,binding signal,[3],"12.9 upbm affinity estimate (log intensity, higher = more binding, comparable within an allelic series)"
same,binding signal,[4],"11.5 upbm affinity estimate (log intensity, higher = more binding, comparable within an allelic series)"
same,binding signal,[5],"11.9 upbm affinity estimate (log intensity, higher = more binding, comparable within an allelic series)"
same,binding signal,[6],"12.1 upbm affinity estimate (log intensity, higher = more binding, comparable within an allelic series)"
same,binding signal,[7],"12 upbm affinity estimate (log intensity, higher = more binding, comparable within an allelic series)"
same,binding signal,[8],"13.3 upbm affinity estimate (log intensity, higher = more binding, comparable within an allelic series)"
same,binding signal,[9],"10.3 upbm affinity estimate (log intensity, higher = more binding, comparable within an allelic series)"
same,binding signal,[10],"10.7 upbm affinity estimate (log intensity, higher = more binding, comparable within an allelic series)"
same,binding signal,[11],"10.8 upbm affinity estimate (log intensity, higher = more binding, comparable within an allelic series)"
same,binding signal,[12],"10.8 upbm affinity estimate (log intensity, higher = more binding, comparable within an allelic series)"
same,binding signal,[13],"12.4 upbm affinity estimate (log intensity, higher = more binding, comparable within an allelic series)"
CCAGGTCC,binding signal,[3],"8.06 upbm affinity estimate (log intensity, higher = more binding, comparable within an allelic series)"
same,binding signal,[5],"7.95 upbm affinity estimate (log intensity, higher = more binding, comparable within an allelic series)"
same,binding signal,[8],"10.3 upbm affinity estimate (log intensity, higher = more binding, comparable within an allelic series)"
same,binding signal,[12],"10.5 upbm affinity estimate (log intensity, higher = more binding, comparable within an allelic series)"
same,binding signal,[13],"7.25 upbm affinity estimate (log intensity, higher = more binding, comparable within an allelic series)"
AATTAGTC,binding signal,[4],"11.7 upbm affinity estimate (log intensity, higher = more binding, comparable within an allelic series)"
same,binding signal,[6],"12.2 upbm affinity estimate (log intensity, higher = more binding, comparable within an allelic series)"
same,binding signal,[7],"12.1 upbm affinity estimate (log intensity, higher = more binding, comparable within an allelic series)"
same,binding signal,[9],"10.4 upbm affinity estimate (log intensity, higher = more binding, comparable within an allelic series)"
same,binding signal,[10],"10.8 upbm affinity estimate (log intensity, higher = more binding, comparable within an allelic series)"
same,binding signal,[11],"10.9 upbm affinity estimate (log intensity, higher = more binding, comparable within an allelic series)"
ACAATTAA,binding signal,[14],"10.1 upbm affinity estimate (log intensity, higher = more binding, comparable within an allelic series)"
same,binding signal,[15],"12.5 upbm affinity estimate (log intensity, higher = more binding, comparable within an allelic series)"
same,binding signal,[5],"11.5 upbm affinity estimate (log intensity, higher = more binding, comparable within an allelic series)"
same,binding signal,[16],"11.8 upbm affinity estimate (log intensity, higher = more binding, comparable within an allelic series)"
same,binding signal,[7],"11.8 upbm affinity estimate (log intensity, higher = more binding, comparable within an allelic series)"
same,binding signal,[17],"12.5 upbm affinity estimate (log intensity, higher = more binding, comparable within an allelic series)"
same,binding signal,[8],"13.1 upbm affinity estimate (log intensity, higher = more binding, comparable within an allelic series)"
same,binding signal,[18],"12 upbm affinity estimate (log intensity, higher = more binding, comparable within an allelic series)"
same,binding signal,[19],"11.6 upbm affinity estimate (log intensity, higher = more binding, comparable within an allelic series)"
same,binding signal,[20],"11 upbm affinity estimate (log intensity, higher = more binding, comparable within an allelic series)"
ATTAATAG,binding signal,[14],"10.1 upbm affinity estimate (log intensity, higher = more binding, comparable within an allelic series)"
same,binding signal,[15],"12.7 upbm affinity estimate (log intensity, higher = more binding, comparable within an allelic series)"
same,binding signal,[16],"11.9 upbm affinity estimate (log intensity, higher = more binding, comparable within an allelic series)"
same,binding signal,[17],"12.6 upbm affinity estimate (log intensity, higher = more binding, comparable within an allelic series)"
same,binding signal,[18],"12 upbm affinity estimate (log intensity, higher = more binding, comparable within an allelic series)"
same,binding signal,[19],"11.7 upbm affinity estimate (log intensity, higher = more binding, comparable within an allelic series)"
same,binding signal,[20],"11.1 upbm affinity estimate (log intensity, higher = more binding, comparable within an allelic series)"
ATAATTGA,binding signal,[14],"9.97 upbm affinity estimate (log intensity, higher = more binding, comparable within an allelic series)"
same,binding signal,[7],"11.9 upbm affinity estimate (log intensity, higher = more binding, comparable within an allelic series)"
same,binding signal,[10],"11 upbm affinity estimate (log intensity, higher = more binding, comparable within an allelic series)"
ACTAATTA,binding signal,[14],"10.1 upbm affinity estimate (log intensity, higher = more binding, comparable within an allelic series)"
same,binding signal,[15],"12.5 upbm affinity estimate (log intensity, higher = more binding, comparable within an allelic series)"
same,binding signal,[3],"13.3 upbm affinity estimate (log intensity, higher = more binding, comparable within an allelic series)"
same,binding signal,[4],"12.2 upbm affinity estimate (log intensity, higher = more binding, comparable within an allelic series)"
same,binding signal,[5],"12.6 upbm affinity estimate (log intensity, higher = more binding, comparable within an allelic series)"
same,binding signal,[6],"12.7 upbm affinity estimate (log intensity, higher = more binding, comparable within an allelic series)"
same,binding signal,[7],"12.7 upbm affinity estimate (log intensity, higher = more binding, comparable within an allelic series)"
same,binding signal,[8],"13.8 upbm affinity estimate (log intensity, higher = more binding, comparable within an allelic series)"
same,binding signal,[9],"10.8 upbm affinity estimate (log intensity, higher = more binding, comparable within an allelic series)"
same,binding signal,[18],"11.9 upbm affinity estimate (log intensity, higher = more binding, comparable within an allelic series)"
same,binding signal,[10],"11.4 upbm affinity estimate (log intensity, higher = more binding, comparable within an allelic series)"
same,binding signal,[11],"11.4 upbm affinity estimate (log intensity, higher = more binding, comparable within an allelic series)"
same,binding signal,[12],"11 upbm affinity estimate (log intensity, higher = more binding, comparable within an allelic series)"
same,binding signal,[13],"13.3 upbm affinity estimate (log intensity, higher = more binding, comparable within an allelic series)"
CAATTAAC,binding signal,[14],"9.98 upbm affinity estimate (log intensity, higher = more binding, comparable within an allelic series)"
same,binding signal,[15],"12.5 upbm affinity estimate (log intensity, higher = more binding, comparable within an allelic series)"
same,binding signal,[3],"12.8 upbm affinity estimate (log intensity, higher = more binding, comparable within an allelic series)"
same,binding signal,[4],"11.5 upbm affinity estimate (log intensity, higher = more binding, comparable within an allelic series)"
same,binding signal,[5],"11.9 upbm affinity estimate (log intensity, higher = more binding, comparable within an allelic series)"
same,binding signal,[6],"12.1 upbm affinity estimate (log intensity, higher = more binding, comparable within an allelic series)"
same,binding signal,[7],"12 upbm affinity estimate (log intensity, higher = more binding, comparable within an allelic series)"
same,binding signal,[17],"12.5 upbm affinity estimate (log intensity, higher = more binding, comparable within an allelic series)"
same,binding signal,[8],"13.3 upbm affinity estimate (log intensity, higher = more binding, comparable within an allelic series)"
same,binding signal,[9],"10.6 upbm affinity estimate (log intensity, higher = more binding, comparable within an allelic series)"
same,binding signal,[18],"11.8 upbm affinity estimate (log intensity, higher = more binding, comparable within an allelic series)"
same,binding signal,[10],"10.9 upbm affinity estimate (log intensity, higher = more binding, comparable within an allelic series)"
same,binding signal,[19],"11.4 upbm affinity estimate (log intensity, higher = more binding, comparable within an allelic series)"
same,binding signal,[20],"10.9 upbm affinity estimate (log intensity, higher = more binding, comparable within an allelic series)"
same,binding signal,[11],"10.8 upbm affinity estimate (log intensity, higher = more binding, comparable within an allelic series)"
same,binding signal,[12],"10.8 upbm affinity estimate (log intensity, higher = more binding, comparable within an allelic series)"
same,binding signal,[13],"12.3 upbm affinity estimate (log intensity, higher = more binding, comparable within an allelic series)"
